The nature of assay [1]: qHTS of pediatric cancer cell lines to identify multiple opportunities for drug repurposing: Primary screen for A673 cells (AID 1347092). Further: nearly all actives have a fitted effect of over 45% in size. Further: potency means the concentration at half of the fitted maximal effect. The essentials: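 Titration-based qHTS on A673 cells: MIPE compounds spanned 11 points (0.78 nM to 46 µM final), NPC compounds 8 points (0.59 nM to 46 µM final). Viability after 48 h was measured by ATP luminescence.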
(In general: Quantitative high-throughput screening tests each substance at several concentrations.)

The nature of assay [2]: qHTS of pediatric cancer cell lines to identify multiple opportunities for drug repurposing: Primary screen for SK-N-MC cells (AID 1347093). Further: potency means the concentration at half of the fitted maximal effect. The method in brief:
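Metabolically active cells were quantified by ATP-dependent luminescence (CellTiter-Glo, 15 min at room temperature) following 48 h treatment. Cells had been plated at 500-1,000 per well and settled for 5 h beforehand.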

Assay [3] can be described thus: qHTS of pediatric cancer cell lines to identify multiple opportunities for drug repurposing: Primary screen for NB-EBc1 cells (AID 1347095). Further: potency means the concentration at half of the fitted maximal effect. The essentials:
(§1)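 CRCs from 8- or 11-point titrations (lowest final 0.59 nM NPC, 0.78 nM MIPE). Cell viability: CellTiter-Glo after 48 h incubation, 15 min room-temperature development, luminescence imaging.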

Assay [4] in a line: qHTS of pediatric cancer cell lines to identify multiple opportunities for drug repurposing: Primary screen for Saos-2 cells (AID 1347097). Further: nearly all actives have a fitted effect of over 40% in size. Further: potency means the concentration at half of the fitted maximal effect. The method in brief: as §1
Assay [5] in a line: qHTS of pediatric cancer cell lines to identify multiple opportunities for drug repurposing: Primary screen for SK-N-SH cells (AID 1347098). Further: nearly all actives have a fitted effect of over 65% in size. Further: potency means the concentration at half of the fitted maximal effect. The method in brief:
(§2)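 Cells (500-1,000/well) rested 5 h, then received compounds for 48 h; metabolically active cells were measured by CellTiter-Glo luminescence. Final concentrations spanned up to 46 µM (MIPE, 11-point) or 0.59 nM-46 µM (NPC, 8-point) in primary screens, 11-point in follow-ups.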

Assay [6] is described as follows: qHTS of pediatric cancer cell lines to identify multiple opportunities for drug repurposing: Primary screen for NB1643 cells (AID 1347099). Further: nearly all actives have a fitted effect of over 50% in size. Further: potency means the concentration at half of the fitted maximal effect. The method in brief:
as §1

Assay [7] is described as follows: qHTS of pediatric cancer cell lines to identify multiple opportunities for drug repurposing: Primary screen for LAN-5 cells (AID 1347100). Further: potency means the concentration at half of the fitted maximal effect. The method in brief:
as §2

Assay [8] can be described thus: qHTS of pediatric cancer cell lines to identify multiple opportunities for drug repurposing: Primary screen for Rh18 cells (AID 1347102). Further: nearly all actives have a fitted effect of over 65% in size. Further: potency means the concentration at half of the fitted maximal effect. The method in brief:
as §2

Assay [9] can be described thus: qHTS of pediatric cancer cell lines to identify multiple opportunities for drug repurposing: Primary screen for MG 63 (6-TG R) cells (AID 1347105). Further: nearly all actives have a fitted effect of over 50% in size. Further: potency means the concentration at half of the fitted maximal effect. The method in brief:
as §1

Assay [10] is described as follows: qHTS of pediatric cancer cell lines to identify multiple opportunities for drug repurposing: Primary screen for Rh30 cells (AID 1347107). Further: nearly all actives have a fitted effect of over 75% in size. Further: potency means the concentration at half of the fitted maximal effect. The method in brief:
as §2

A short description of assay [11]: qHTS of pediatric cancer cell lines to identify multiple opportunities for drug repurposing: Confirmatory screen for NB1643 cells (AID 1347109). Further: potency means the concentration at half of the fitted maximal effect; nearly all actives have a fitted effect of over 45% in size. The essentials:
as §2

Assay [12] can be described thus: qHTS of pediatric cancer cell lines to identify multiple opportunities for drug repurposing: Confirmatory screen for A673 cells (AID 1347110).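 Further: potency means the concentration at half of the fitted maximal effect; cells exposed to compound for 48 h before the viability read; nearly all actives have a fitted effect of over 65% in size.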 The method in brief: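 Forty-eight-hour viability assay. Follow-up compounds ran at 11-point dilutions; positive control bortezomib at 2.3 uM final, neutral control DMSO.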
Assay [13] is described as follows: qHTS of pediatric cancer cell lines to identify multiple opportunities for drug repurposing: Confirmatory screen for SK-N-MC cells (AID 1347111).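 Further: potency means the concentration at half of the fitted maximal effect; cells exposed to compound for 48 h before the readout; nearly all actives have a fitted effect of over 70% in size.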 The essentials:
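Seed 500-1,000 cells/well; rest 5 h at 37 degrees C. Pin-transfer compounds, 11-point titration. Incubate 48 h. Add CellTiter-Glo, 15 min RT, read luminescence.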

The nature of assay [14]: qHTS of pediatric cancer cell lines to identify multiple opportunities for drug repurposing: Primary screen for U-2 OS cells (AID 1347096). Further: nearly all actives have a fitted effect of over 50% in size. The essentials:
as §2

Assay [15] is described as follows: qHTS of pediatric cancer cell lines to identify multiple opportunities for drug repurposing: Primary screen for OHS-50 cells (AID 1347103). Further: nearly all actives have a fitted effect of over 40% in size. Further: potency means the concentration at half of the fitted maximal effect. The essentials: as §2
Assay [16] is described as follows: qHTS of pediatric cancer cell lines to identify multiple opportunities for drug repurposing: Primary screen for control Hh wild type fibroblast cells (AID 1347106).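 Further: series mostly up to about 46 µM; a drop in luminescence marks cytotoxicity and a rise apparent proliferation; nearly all actives have a fitted effect of over 55% in size.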 The essentials: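 Cells (500-1,000/well) in growth media were settled 5 h at 37 degrees C, then given compounds for 48 h. Viability was read as CellTiter-Glo luminescence. Primary runs used MIPE at 11 points (0.78 nM-46 µM) and NPC at 8 points (0.59 nM-46 µM); follow-ups used 11 points.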

A short description of assay [17]: qHTS of pediatric cancer cell lines to identify multiple opportunities for drug repurposing: Primary screen for BT-37 cells (AID 1347094). Further: potency means the concentration at half of the fitted maximal effect. The method in brief: as §1
Assay [18] in a line: qHTS of pediatric cancer cell lines to identify multiple opportunities for drug repurposing: Primary screen for BT-12 cells (AID 1347101). Further: nearly all actives have a fitted effect of over 25% in size. Further: potency means the concentration at half of the fitted maximal effect. The essentials: as §2
The nature of assay [19]: qHTS of pediatric cancer cell lines to identify multiple opportunities for drug repurposing: Primary screen for RD cells (AID 1347104). Further: nearly all actives have a fitted effect of over 55% in size. Further: potency means the concentration at half of the fitted maximal effect. The method in brief: as §1
Assay [20] in a line: qHTS of pediatric cancer cell lines to identify multiple opportunities for drug repurposing: Primary screen for Rh41 cells (AID 1347108). Further: nearly all actives have a fitted effect of over 70% in size. Further: potency means the concentration at half of the fitted maximal effect. The method in brief: as §1

This is an account of results in PubChem BioAssay (NCATS).

Records with an inconclusive call do not appear. Calls of active or inactive are those of the source. The call rests on the fitted dose curve; in most records, active means well fitted curve in the direction sought with a large enough effect; inconclusive means small, poorly fitted or top-dose-only effect, or another doubt; inactive means no such curve, though single readings can be large; an effect the other way counts as inactive or inconclusive.

For `COc1cc(OC)c(C=CS(=O)(=O)Cc2ccc(OC)c(NCC(=O)O)c2)c(OC)c1`, the Potency in assay [1] was 148 nM (active); in [2], 93.5 nM (active); in [3] it was 187 nM (active); in assay [4], 0.059 µM (active); in [5] it was 7.64 µM (active); in assay [6], 37.2 nM (active). The Potency in assay [7] is 148 nM (active); in [11], 414 nM (active); in assay [12], 369 nM (active); in [13], 293 nM (active). In addition, the Potency result in assay [8], in [9] and in assay [10] was “inactive” each time.

With `CCOC(=O)C1=C(C)NC(=S)NC1c1cccc(O)c1` (stereo not given), the Potency was 46.9 nM (active) in [1]; 264 nM (active) in assay [2]; 264 nM (active) in assay [3]; 187 nM (active) in assay [7]; 0.0968 µM (active) in assay [15]; 11700 nM (active) in assay [12]. Moreover, in assay [13], the Potency is 5220 nM (active). In addition, the Potency entry in assay [14], in [6], in [16] and in [10] was “inactive” each time.

With `N#CNC(=NCCCCCCOc1ccc(Cl)cc1)Nc1ccncc1`, the Potency in [1] was 2.3 nM (active); in assay [2], 3.3 nM (active); in assay [17], 3.9 nM (active); in [3], 1 nM (active); in [5], 0.0607 µM (active); in [6] it was 7.4 nM (active). In addition, the Potency in [7] is 1 nM (active); in assay [18] it was 0.544 µM (active); in [8], 0.0187 µM (active); in assay [15] it was 21.7 µM (active); in [19], 5.9 nM (active); in assay [9], 14.8 µM (active). Further, the Potency in assay [10] was 5.9 nM (active); in assay [20], 5.9 nM (active); in assay [11] it was 14.7 nM (active); in assay [12] it was 11.7 nM (active); in assay [13], 14.7 nM (active). Moreover, the Potency entry in assay [16] is “inactive”.

On to `COc1cc2c(cc1O)CCC1C2CC[C@@]2(C)C1CC[C@@H]2O` (stereo not given in full), for which the Potency in [1] is 3720 nM (active); in [2], 6620 nM (active); in assay [3], 526 nM (active); in [4] it was 1.05 µM (active); in assay [15], 7.69 µM (active). Moreover, the Potency result in [14], in assay [7], in [16] and in assay [10] was “inactive” throughout.

On to `CC(Oc1ccc(O)cc1)(P(=O)(O)O)P(=O)(O)O`, for which the Potency entry in assay [1], in assay [17], in assay [3], in assay [14], in assay [4] and in assay [5] was “inactive” throughout. The Potency entry in assay [6], in [7], in assay [18], in assay [8], in [15] and in [19] was “inactive” throughout. The Potency entry in assay [9], in assay [16], in assay [10] and in assay [20] was “inactive” each time.

Take `Oc1cc(-c2nc(-c3ccccc3)[nH]c2-c2ccncc2)ccc1Cl`: the Potency is 1480 nM (active) in [1]; 3850 nM (active) in assay [17]; 3720 nM (active) in assay [3]; 11.8 µM (active) in assay [4]; 19.2 µM (active) in assay [5]; 18700 nM (active) in assay [6]. Moreover, the Potency in [7] was 16600 nM (active); in [18] it was 6.11 µM (active); in [8], 13.2 µM (active); in [15], 24.3 µM (active); in assay [19], 2090 nM (active); in [13] it was 3690 nM (active). Also, in assay [16], the Potency entry is “inactive”.
